Reference: the supplement of paper PMC3334620
The full ranking holds about 33,000 sequences; the median of “E-score (-0.5 to 0.5)” is about -0.036, and the highest 2% start at about 0.37. The entries come from a sample that favours the highest values as a whole.

target: T1, Yer064c (UniProt P40041); experiment: PBM E-score (8-mer binding enrichment) (E-score (-0.5 to 0.5)); higher = stronger / more preferred TF binding; settings: protein concentration: 200 nM; construct: GST-full length
T1 sequence: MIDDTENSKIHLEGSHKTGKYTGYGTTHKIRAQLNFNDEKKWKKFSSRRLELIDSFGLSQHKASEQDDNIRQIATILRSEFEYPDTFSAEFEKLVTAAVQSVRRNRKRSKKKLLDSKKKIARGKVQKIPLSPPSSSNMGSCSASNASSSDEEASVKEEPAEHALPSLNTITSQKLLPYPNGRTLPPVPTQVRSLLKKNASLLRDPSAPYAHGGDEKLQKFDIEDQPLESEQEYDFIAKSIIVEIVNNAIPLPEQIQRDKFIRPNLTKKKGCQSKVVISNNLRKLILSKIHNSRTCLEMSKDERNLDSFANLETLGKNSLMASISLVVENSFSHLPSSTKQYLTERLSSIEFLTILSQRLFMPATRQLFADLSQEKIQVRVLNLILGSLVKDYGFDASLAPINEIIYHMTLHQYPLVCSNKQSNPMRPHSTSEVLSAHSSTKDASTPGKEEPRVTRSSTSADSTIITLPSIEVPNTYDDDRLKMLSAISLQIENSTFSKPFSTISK
In short: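 Using PURExpress in vitro transcription/translation, GST-tagged yeast transcription factors were made in full-length or DNA-binding-domain form. These were applied at about 100-200 nM to double-stranded universal all-10-mer Agilent arrays, and bound protein was detected with fluorescent anti-GST. Scans were normalised with masliner before the Universal PBM Analysis Suite assigned E-scores to ungapped eight-base words pooled with their reverse complements.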

Sequence | PBM E-score
ACGGAGCG | -0.0547
GCGACTGA | 0.31
AACTACAC | 0.0443
AGGAGTCA | 0.486
CTGTCATA | 0.0424
GCACTGAC | 0.131
TAGTCGCA | 0.412
AATCAGGT | 0.378
AGCCCGGG | -0.144
TAGTTGAA | 0.127
GGAAGCCC | -0.374
AGCCGGCA | -0.176
AGTCATGC | 0.487
ATGCGAAG | -0.0967
CTAACCGA | 0.171
ACTTCGAA | 0.166
CGGACTCA | 0.411
CACAGTCG | 0.203
CCGTCGCG | -0.0591
CGTGATGA | 0.104
GTGTTGGA | -0.127
CCGGGCCC | -0.315
CTGCCTAC | -0.0918
ATTCAATG | 0.204
AGAGTCGG | 0.326

Sequence | PBM E-score
ATTGAATG | 0.167
ACAGTCAT | 0.453
AAGACTCG | 0.373
GCCCATCC | -0.0789
GATTCATA | 0.381
CTTAGTTC | 0.0883
CCAGTCGA | 0.00412
AGTGATAC | 0.0829
CGTAGTCA | 0.483
CTTACTCA | 0.373
CTTAGGCC | -0.115
CAGTCACC | 0.423
CTCTGGTC | -0.00298
GACTAATA | 0.445
CTCCTCGA | 0.0215
AGCTGACC | -0.078
TCCCTTCA | 0.091
CTGGACAG | 0.0136
CATTCTAC | -0.179
CATCATGC | 0.0857
AGGAGTAA | 0.177
AACTAGCG | -0.119
GGCCGTCA | -0.262
GAGTCAAA | 0.461
AAGGACTT | 0.0394

Sequence | PBM E-score
ACCCATCT | 0.182
GACGGTAA | -0.284
ACAATGCT | -0.0617
CAATCACC | 0.343
CCTTACAG | -0.2
TTGTCAAA | 0.0143
CGACTCGC | 0.361
TATACTCA | 0.317
CCGGTTAA | -0.0828
CATCATGG | 0.0236
TGGACTAA | 0.348
AATGCCCT | -0.232
GTGCACCA | -0.178
AAGCTTGG | -0.0782
AGGAGTTG | -0.0388
CGCGTTCA | 0.0376
GCTCGCAC | -0.24
GACTTATA | 0.387
AAGGGGCC | -0.145
ATCAATCA | 0.381
GAGTTCGA | 0.185
CCTATGAC | 0.235
AAAGTCCT | 0.0605
AAGCATTG | -0.159
AGGAGTGA | 0.105

Sequence | PBM E-score
AATCACGA | 0.347
TCGACGAA | -0.00207
TCGAATCA | 0.369
ATCGAGAT | -0.151
GCTAGTCA | 0.448
CGTCACAG | -0.031
GCTGGTGA | 0.0962
GCTCCAAC | -0.164
AGACTCGC | 0.336
GGGAGTCA | 0.477
AGTGACCC | -0.0592
CGAGACAC | 0.13
ACGAGTCC | 0.289
GAACAAGC | -0.357
AATCTTCT | 0.201
AGCAGGTA | -0.131
AGGATAGG | -0.0969
CGTCAATA | -0.192
AACCAGTC | 0.171
CTACAGAC | -0.184
AGTCGCAG | 0.367
ACGGATAA | -0.0519
GTTAATAA | 0.117
AAAAGTCC | -0.0242
AGCGTTAG | -0.0809

Sequence | PBM E-score
AACTAGTC | 0.355
AACCGCAG | -0.0549
AAATCACG | 0.264
AGTTTCTC | -0.105
ATCATGAA | 0.266
GGTCACGA | 0.0181
AGTGAAAT | 0.143
AGACTCAA | 0.444
GAGAATCA | 0.392
CCTCTGTA | -0.108
CTCGAGTC | 0.37
ACTCGTAG | 0.218
AGTGACTA | 0.469
AGTCGTCC | 0.364
ATGGGGAC | -0.14
CAGACACG | -0.14
CCTTCTGA | -0.0564
CGCCTTTA | 0.0724
AATTGTAG | 0.13
AAGATGAC | 0.312
ATGGCTTC | 0.156
ACAGAAGG | -0.0367
GATAGTAA | 0.149
ACACTCTG | -0.0556
ACACATTG | 0.0326

Sequence | PBM E-score
CTGACTGA | 0.395
ATTCCATA | -0.0291
ACGTAGTA | -0.0277
GATAGTCC | 0.296
AATTCGGT | 0.107
GGACTCAA | 0.409
ATGATTGC | 0.375
TACTCCAA | 0.00552
CAGCTTTA | -0.123
AGTAGTTA | 0.112
AGACGACG | -0.265
ACCTGGTC | -0.12
AACCACCT | 0.0325
ACAGTCAA | 0.319
GACTACGA | 0.413
CACTTGCG | -0.0335
GGTAGTCA | 0.479
GCGCTTTA | -0.161
AAGACTGC | 0.137
AGTCTTAT | 0.383
CCCCGCTA | -0.209
GAGACTTA | 0.24
AATCACAA | 0.362
CGGCCGGC | -0.134
TGTCAACA | -0.18

Sequence | PBM E-score
CGCGTCTA | -0.228
GTTTTGGA | 0.197
CACTCAGA | 0.0961
CCGTAGTA | -0.15
GACTTATC | 0.307
GGGCGCAC | -0.321
CGTAATCA | 0.42
AATCAATC | 0.301
CAGTCAAA | 0.254
ACATAGTA | 0.0874
ACTTGACG | -0.0474
AGCGAGGC | -0.282
CGAAGTCA | 0.437
CTTGAGGC | -0.146
CATTCACA | -0.00304
ACCAGACT | 0.0775
AGTCATCC | 0.49
CCTACCCA | -0.0884
AGGATCGG | -0.209
CCAGTCGC | -0.0128
AAGACTCA | 0.48
GCTTGTAC | -0.18
CTACTGAC | 0.177
CACTAAGC | 0.1
